# Laboratory results taken from PubChem BioAssay (NCATS).
# Inconclusive results are not listed. A call without a number means that no potency is given here. A number with no mark means an inactive call. Active and inactive are the calls of the source. Calls come from the whole dose curve.
# Experiment: A High-Content qHTS Against Drug Library for the Identification of Small Molecules that Inhibit DYT1 Early Onset Primary Dystonia-Associated Cell Pathology (AID 1645839)
# Settings: HEK293 Flp-In EGFP-delE TorsinA, punctate imaging, 48 h; series mostly up to 46.1 µM
# Text: Nicole Calakos M.D., Ph.D.
# Duke University School of Medicine, Durham, NC
# In DYT1 dystonia due to delGAG in the TOR1A gene, there is a robust and widely replicated finding of TorsinA protein mislocalization caused when the mutant protein is in excess of the wildtype protein (1-7). Stable HEK293 cell lines were created that replicate this phenomenon. Inducible expression of an EGFP-hu delE TorsinA encoding cDNA causes pronounced punctate cellular distribution. […] This phenotypic difference in EGFP-huTorsinA fusion protein distribution serves as an indicator of cell pathology. […] RNAi screen results with the assay were validated in DYT1 patient cell phenotypes, intersected with a known dystonia gene, and led to discovery of new human genetic dystonia associations.
# The bioassay described herein is a high-content image screen with two readouts. The "%pathology" readout is the primary qHTS data channel, while the "cellcount" is the counterscreen qHTS channel. Desired active compounds are those that show inhibition in %pathology channel but no activity or minimal toxicity in cellcount readout.
# 1. Kustedjo, K., Bracey, M.H., and Cravatt, B.F. (2000). […] J. Biol. Chem. 275, 27933 - 27939.
# 2. Bragg, D.C., Kaufman, C.A., Kock, N., and Breakefield, X.O. (2004). Inhibition of N-linked glycosylation prevents inclusion formation by the dystonia-related mutant form of torsinA. Mol. Cell. Neurosci. 27, 417 - 426.
# 3. Gonzalez-Alegre, P., and Paulson, H.L. (2004). Aberrant Cellular Behavior of Mutant TorsinA Implicates Nuclear Envelope Dysfunction in DYT1 Dystonia. J. Neurosci. 24, 2593 - 2601.
# 4. Goodchild, R.E., and Dauer, W.T. (2004). Mislocalization to the nuclear envelope: an effect of the dystonia-causing torsinA mutation. Proc. Natl. Acad. Sci. U. S. A. 101, 847 - 852.
# 5. Kock, N., Allchorne, A.J., Sena-Esteves, M., Woolf, C.J., and Breakefield, X.O. (2006). RNAi blocks DYT1 mutant torsinA inclusions in neurons. Neurosci. Lett. 395, 201 - 205.
# 6. Hewett, J.W., Nery, F.C., Niland, B., Ge, P., Tan, P., Hadwiger, P., Tannous, B.A., Sah, D.W.Y., and Breakefield, X.O. (2008). siRNA knock-down of mutant torsinA restores processing through secretory pathway in DYT1 dystonia cells. Hum. Mol. Genet. 17, 1436 - 1445.
# 7. Calakos, N., Patel, V.D., Gottron, M., Wang, G., Tran-Viet, K.N., Brewington, D., Beyer, J.L., Steffens, D.C., Krishnan, R.R., and Zuchner, S. (2010). Functional evidence implicating a novel TOR1A mutation in idiopathic, late-onset focal dystonia. J. Med. Genet. 47, 646 - 650.
# 8. Rittiner* JE, Caffall* ZF, Hernandez-Martinez R, Sanderson SM, Pearson JL, Tsukayama KK, Liu AY, Xiao C, Tracy S, Shipman MK, Hickey P, Johnson J, Scott B, Stacy M, Saunders-Pullman R, Bressman S, Simonyan K, Sharma N, Ozelius LJ, Cirulli ET, Calakos N. Functional Genomic Analyses of Mendelian and Sporadic Disease Identify Impaired eIF2alpha Signaling as a Generalizable Mechanism for Dystonia. Neuron. 2016 Dec 21;92(6):1238-1251. doi: 10.1016/j.neuron.2016.11.012. Epub 2016 Dec 8. PMID: 27939583; PMCID: PMC5320521.
# High-content, High-throughput Drug Screening Assay
# The TorsinA mislocalization assay was modified from the previously published assay to accommodate compound testing in 1536 well format.1 Briefly, Flp-In T-REx 293 cells from Invitrogen in which a single copy of a cDNA is recombined into a specific genomic locus was used to create tetracycline-inducible expression of cDNA encoding either EGFP-hTOR1A (WT) or EGFP-delE hTOR1A (DYT1). WT and DYT1 cells were diluted to a concentration of 2 x 10^5 cells/mL in reduced serum media (DMEM High Glucose containing 1% tetracycline-tested FBS, 2 mM L-Glutamine, and 1% Penicillin/Streptomycin). 4 µl of WT cells and 4 µl of DTY1 cells were added to column 1 and columns 2-48, respectively, of a poly-D-lysine-coated, low base, black, clear bottom 1536 well plate (Corning, Corning, NY) using the BioRAPTR FRD Microfluidic Workstation (Beckman Coulter, Indianapolis, IN). The final cell number was 800 cells/well. […]
# Potency is the fitted concentration of half-maximal effect.
Structure (SMILES),Potency,"% pathology change, negative = correction"
CCn1ccnc1CC1COc2ccccc2O1 (stereo not given),inactive,
CCCCNC(=O)NS(=O)(=O)c1ccc(C)cc1,inactive,
COc1ccc2c(c1OC)C(=O)O[C@@H]2[C@H]1c2c(cc3c(c2OC)OCO3)CCN1C,inactive,
Cc1ccc(=O)n(-c2ccccc2)c1,inactive,
CCO/C([O-])=N/c1c[n+](N2CCOCC2)no1,inactive,
COc1cc(Cc2cnc(N)nc2N)cc(OC)c1OC,inactive,
Cc1ccc(/C(=C\CN2CCCC2)c2ccccn2)cc1,inactive,
O=c1[nH]c(=O)n([C@H]2C[C@H](O)[C@@H](CO)O2)cc1Br,inactive,
CC(C)NCC(O)c1cc(O)cc(O)c1 (stereo not given),inactive,
C[C@H](CS)C(=O)N1CCC[C@H]1C(=O)O,inactive,
NC(N)=N/N=C/c1c(Cl)cccc1Cl,inactive,
CCCNC(C)C(=O)Nc1ccccc1C (stereo not given),inactive,
COc1ccc([C@@H]2Sc3ccccc3N(CCN(C)C)C(=O)[C@@H]2OC(C)=O)cc1,inactive,
COCCc1ccc(OCC(O)CNC(C)C)cc1 (stereo not given),inactive,
C[C@]12CCC(=O)C=C1CC[C@@H]1[C@@H]2C(=O)C[C@@]2(C)[C@H]1CC[C@]2(O)C(=O)CO,inactive,
Brc1c(NC2=NCCN2)ccc2nccnc12,inactive,
CC(C)(Oc1ccc(CCNC(=O)c2ccc(Cl)cc2)cc1)C(=O)O,inactive,
Cc1nc2c([nH]1)c(=O)n(C)c(=O)n2Cc1ccco1,inactive,
O=C(O)CN(CCOCCOCCN(CC(=O)O)CC(=O)O)CC(=O)O,,13.7% [at 0.369 µM]
CN(C)[C@@H]1C(=O)C(C(N)=O)=C(O)[C@@]2(O)C(=O)C3=C(O)c4c(O)ccc(Cl)c4[C@@H](O)[C@H]3C[C@@H]12,inactive,

Structure (SMILES),Potency,"% pathology change, negative = correction"
CCCN(CCC)C(=O)C(CCC(=O)O)NC(=O)c1ccccc1 (stereo not given),inactive,
Cc1ccc(S(=O)(=O)NC(=O)NN2CCCCCC2)cc1,inactive,
O=C(O)CP(=O)(O)O,inactive,
CC[N+](C)(C)c1cccc(O)c1,inactive,
C#CCN(C)CCCOc1ccc(Cl)cc1Cl,inactive,
COC(=O)C1=C(C)NC(C)=C(C(=O)OC(C)(C)CN(C)CCC(c2ccccc2)c2ccccc2)C1c1cccc([N+](=O)[O-])c1 (stereo not given),10 µM (active),
NC1=NCC2c3ccccc3Cc3ccccc3N12 (stereo not given),inactive,
CC(C)NNC(=O)c1ccncc1,inactive,
CCN(Cc1ccncc1)C(=O)C(CO)c1ccccc1 (stereo not given),inactive,
C[N+](C)(C)CCOC(=O)CCC(=O)OCC[N+](C)(C)C,inactive,
CN1CCN(CC(=O)N2c3ccccc3C(=O)Nc3cccnc32)CC1,,18.1% [at 4.63 µM]
NCCCNCCSP(=O)(O)O,,18.3% [at 9.22 µM]
CC(=O)OC(C)C[N+](C)(C)C (stereo not given),inactive,
c1ccc2c(c1)CCCC2C1=NCCN1 (stereo not given),inactive,
CCN(CC)CCNC(=O)c1cc(S(C)(=O)=O)ccc1OC,inactive,
CC(C)[N+](C)(CCOC(=O)C1c2ccccc2Oc2ccccc21)C(C)C,inactive,
CN(C)CCOC(=O)COc1ccc(Cl)cc1,inactive,
CCCCNc1c(C(=O)OCC)c(C)nc2c1cnn2CC,inactive,
CCCN(CCC)CCc1cccc2c1CC(=O)N2,inactive,
NC(=O)c1cn(Cc2c(F)cccc2F)nn1,inactive,
